From PubChem BioAssay (EPA / NIEHS) come the findings set out here.

The source made the active and inactive calls. How the source made its calls: active means hit-call score of the fitted dose curve at least 0.9, where 1 is the maximum; inactive means score below 0.9.

The nature of the assay: ATG_TGFb_CIS: Attagene CIS-FACTORIAL HepG2 Assay for human Transforming Growth Factor (TGF) (AID 2282967). The settings on record: HepG2 Attagene CIS TGFb reporter, mRNA transcription; actives raise or lower the signal. On the procedure:
ATG_CIS is a cell-based, multiplexed-readout assay that uses HepG2, a human liver cell line, with measurements taken at 24 hours after chemical dosing in a 24-well plate.ATG_TGFb_CIS is one of 52 assay component(s) measured or calculated from the ATG_CIS assay. It is designed to make measurements of mRNA induction, a form of inducible reporter, as detected with fluorescence intensity signals by Reverse transcription polymerase chain reaction (RT-PCR) and Capillary electrophoresis technology.Data from the assay component ATG_TGFb_CIS was analyzed into 1 assay endpoint. This assay endpoint, ATG_TGFb_CIS, was analyzed with bidirectional fitting relative to DMSO as the negative control and baseline of activity. Using a type of inducible reporter, measures of mRNA for gain or loss-of-signal activity can be used to understand the reporter gene at the transcription factor-level as they relate to the gene TGFB1. Furthermore, this assay endpoint can be referred to as a primary readout, because this assay has produced multiple assay endpoints where this one serves a reporter gene function. To generalize the intended target to other relatable targets, this assay endpoint is annotated to the growth factor intended target family, where the subfamily is transforming growth factor beta.
Human liver HepG2 cells are transiently transfected with multiple reporter transcription units (MRTUs) in 6-well plates using FuGene 6 reagent (Roche; 3 ml FuGene/1 mg DNA). The MRTU constructs are regulated by a cis-regulating element (promoter). […] A major difference between the CIS and TRANS system is that in CIS activities of endogenous TFs are measured, whereas the TRANS assay evaluates changes in activities of exogenous, chimeric NR-Gal4 proteins. […] At the end of 24 hour incubation, total RNA was isolated using TriZol reagent (Invitrogen). The isolated RNA is then reverse-transcribed using oligo(dT) primer and Mo-MLV reverse transcriptase (Invitrogen) with DNAse I (Ambion) treatment for 30 min. The one-tenth of the produced cDNA was amplified by PCR using Taq DNA polymerase (Invitrogen) and two reporter sequence-specific primers. The PCR products were fluorescently labeled by primer extension with 6-arboxyfluorescein (6-FAM) 5'-labeled reporter sequence-specific primer (2 min at 95 C, 20 s at 68 C and 10 min at 72 C) and these products were digested with 5U of HpaI (New England Biolabs) for 2h at 37 C. The fragments were purified using Qiaquick PCR columns (Qiagen), analyzed on an ABI 3130xL genetic analyzer (Applied Biosystems) with peak positions identified by using a set of X-rhodamine (ROX)-labeled MapMarker1000 molecular weight standards (BioVentures). The raw capillary electrophoresis data was processed using Attagraph software (Attagene).
For `O=C1OC(=O)c2ccc3c4c(ccc1c24)C(=O)OC3=O`, the compound was called inactive. Consider `CC1=CCC2C(=O)OC(=O)C2C1` (stereo not given), for which the compound was called inactive. Same read-out and setting: as for `N#CCCOCCC#N`, the entry is “inactive”; as for `O=C(Cl)C(F)(F)C(F)(F)C(F)(F)C(F)(F)C(F)(F)C(F)(F)F`, “inactive”. For orientation: AC50 means the midpoint of the concentration-response curve, whichever way the signal moves. `Cc1cc(O)c(C(C)(C)C)cc1C(C)(C)C`: the half-maximal activity concentration (AC50) is 2.2 µM (active). `NC(=O)C(F)(F)C(F)(F)C(F)(F)C(F)F`: the compound was called inactive. Turning to `O=c1cccc[nH]1`, the compound was called inactive. On the same count and under the same terms, as for `O=C(O)C(F)(F)C(F)(F)C(F)(F)OC(F)(F)F`, the entry is “inactive”. Same read-out and setting: as for `CO[Si](CCCOCC1CO1)(OC)OC` (stereo not given), the entry is “inactive”.

Take `CC1=CCC(=O)O1`: the compound was classed as inactive. Regarding `CCN=C1C=CC(=C(c2ccc(N(CC)CC)cc2)c2ccc(N(CC)CC)cc2)c2ccccc21`, the outcome was inactive. The same measure, in the same setting: as for `FC(F)(F)C(F)(F)C(F)(F)C(F)(F)C(F)(F)C(F)(F)CC[Si](Cl)(Cl)Cl`, the entry is “inactive”; as for `OCC1CCCO1` (stereo not given), “inactive”; as for `CCC(Cc1c(I)cc(I)c(N)c1I)C(=O)O` (stereo not given), “inactive”. Regarding `CN(C)C(C)(C)CO`, the call was inactive. Consider `CCCCCCCC/C=C\CCCCCCCC(=O)OCC(O)CO` (stereo not given), for which the compound was classed as inactive. Same read-out and setting: under `CCCCOC(=O)C(C)O` (stereo not given) stands “inactive”; under `CC(C)=CCCC(C)O` (stereo not given), “inactive”. For `NS(=O)(=O)C(F)(F)C(F)(F)C(F)(F)C(F)(F)C(F)(F)C(F)(F)F`, the concentration at half-maximal activity (AC50) was 54.4 µM (active).

As for `O=C(c1ccccc1)c1ccc(O)cc1O`, the compound was classed as inactive. Still for that read-out and setting: as for `COC(F)(C(F)F)C(F)(F)F` (stereo not given), the entry is “inactive”; as for `OCC(F)(F)C(F)(F)C(F)(F)CO`, “inactive”; as for `Nc1c(Br)cc([N+](=O)[O-])cc1Br`, “inactive”. Same read-out and setting: as for `CCN(CC)c1ccc(C=O)c(O)c1`, the entry is “inactive”; as for `NC(=O)C(F)(F)C(F)(F)C(F)(F)C(F)(F)C(N)=O`, “inactive”. The same measure, in the same setting: under `O=C(O)CCC(F)(F)C(F)(F)C(F)(F)F` stands “inactive”; under `O=C1C=CC(=O)N1c1ccccc1`, “inactive”. Take `CCN(CC)c1ccc(C=O)cc1`: the compound was classed as inactive. On the same count and under the same terms, as for `CCc1cc(Cc2cc(CC)c(N)c(CC)c2)cc(CC)c1N`, the entry is “inactive”. Still for that read-out and setting: as for `C[Si](C)O[Si](C)C`, the entry is “inactive”; as for `O=C(Cl)c1ccc(Cl)cc1Cl`, “inactive”; as for `CCCCOC(=O)[C@H](C)O`, “inactive”. In the case of `CCCCC(CC)COC(=O)c1ccc(N(C)C)cc1` (stereo not given), the outcome was inactive. For the compound `CC(=O)CCC(C)C`, the call was inactive. Same read-out and setting: under `OCC(F)(F)C(F)(F)C(F)(F)C(F)(F)C(F)(F)C(F)(F)C(F)(F)C(F)(F)CO` stands “inactive”.

Take `CC(=O)C=O`: the compound was called inactive. As for `O=C1c2ccccc2C(=O)c2c(Cl)cccc21`, the outcome was inactive.

Consider `CC(C)CCCC(C)CCO` (stereo not given), for which the compound was classed as inactive.

Turning to `CC(C)(C)c1cc(Cc2cc(C(C)(C)C)c(O)c(C(C)(C)C)c2)cc(C(C)(C)C)c1O`, the call was inactive. `O=C(c1ccccc1)c1ccc(Cl)cc1`: the AC50 is 100 µM (active).
